Test results from PubChem BioAssay (EPA / NIEHS).
Activity calls are given as the source filed them. The calls were made as follows: active = hit-call score of the fitted dose curve at least 0.9, where 1 is the maximum; inactive = score below 0.9.

experiment: APR_HepG2_P-H2AX_72hr: Apredica 72-hour HepG2 Assay for H2AX Phosphorylation (AID 2282916); settings: imaging, actives raise or lower the signal
Experimental: APR_HepG2_72hr is a cell-based, multiplexed-readout assay that uses HepG2, a human liver cell line, with measurements taken at 72 hours after chemical dosing in a 384-well plate.APR_HepG2_P-H2AX_72hr is one of 10 assay component(s) measured or calculated from the APR_HepG2_72hr assay. It is designed to make measurements of dna content, a form of viability reporter, as detected with fluorescence intensity signals by HCS Fluorescent Imaging technology.Data from the assay component APR_HepG2_P-H2AX_72hr was analyzed into 1 assay endpoint. This assay endpoint, APR_HepG2_P-H2AX_72hr, was analyzed with bidirectional fitting relative to DMSO as the negative control and baseline of activity. Using a type of viability reporter, measures of protein for gain or loss-of-signal activity can be used to understand the signaling at the pathway-level as they relate to the gene . Furthermore, this assay endpoint can be referred to as a primary readout, because this assay has produced multiple assay endpoints where this one serves a signaling function. To generalize the intended target to other relatable targets, this assay endpoint is annotated to the dna binding intended target family, where the subfamily is cellular response to DNA damage stimulus.
Cells were treated with dimethyl sulfoxide (DMSO) as a solvent control at a final concentration of 0.5% v/v or with compounds in DMSO with a resulting final DMSO concentration of 0.5% v/v. Compound treatment was done at concentrations of 0.39, 0.78, 1.56, 3.12, 6.24, 12.5, 25, 50, 100, and 200 uM in duplicate on each plate. Cells were treated with compounds for 1, 24, or 72 hr. Carbonyl […] m-chloro-phenylhydrazone (CCCP) and taxol were used as positive controls for mitochondrial function and cytoskeletal stability, respectively; DMSO served as the negative control for this experiment. Cells were fixed by the direct addition of 50 uL formaldehyde in Hank's Balanced Salt Solution (HBSS) to a final concentration of 3.7%. After incubation in the fixation medium for 30 min at room temperature (293-298 K), cells were rinsed twice with HBSS and treated with cell permeabilization buffer (16 uL of 0.5% Triton X-100) for 10 min at room temperature (293-298 K) before labeling. For mitochondrial membrane potential and mitochondrial measurements, pre-fixed cells were incubated with 50 uL of MitoTracker Red CMXRos (Invitrogen) at a concentration of 250 nM for 30 min before fixation. In the remaining cases, post-fixed cells were labeled by incubation with a multiplexed mixture of primary antibodies in HBSS for 60 min at room temperature (293-298 K) to detect immunoreactivity of c-Jun (1:500), phospho-histone H3 (1:100), phospho-histone H2A.x (1:200), p53 (1:400), alpha-tubulin (1:200) and Hoechst 33342 (2 ug/mL). Cells were labeled for multiplexed imaging on two separate plates: a) Hoechst 33342, MitoTracker Red, phospho-histone H3, and alpha-tubulin, and b) Hoechst 33342, phospho-histone H2A.x, and c-Jun. A final rinse with HBSS (50 uL) was performed before analysis. The primary and secondary antibodies for the proteins were phospho-histone H3 (rabbit anti-phospho-histone H3 and FITC-donkey anti-rabbit IgG), phospho-histone H2A.x (mouse anti-phospho-histone H2A.x and FITC-donkey anti-mouse IgG), c-Jun (rabbit anti-phospho-c-Jun and Cy3-donkey anti-rabbit IgG), p53 (sheep anti-p53 and Cy5-donkey anti-sheep IgG), alpha-tubulin (mouse anti-alpha-tubulin and Cy5-donkey anti-mouse IgG). These antibodies are available as the CellCiphr HepG2 assay kit (Millipore).Digital images of each well were captured using a Cellomics ArrayScan VTI (Thermo Scientific Cellomics) (0.8 NA objective, 0.63x optical coupler, and XF-93 filter set) at 20x magnification. The images were acquired using the autofocus feature of the ArrayScan instrument, which entails the following steps. First, the camera focuses on channel 1 (Hoechst 33342), where nuclei are identified. Second, a Z offset of 1 um is used for capturing mitochondria (MitoTracker Red). […]

outcome, inactive:
OCC(CO)(CBr)CBr
CCCCC=O
CC(=O)Nc1ccc(O)cc1
CCCCCCCCCCCCOS(=O)(=O)O
O=C(c1ccccc1)c1ccccc1
CCCCC(CC)C(=O)O (stereo not given)
CS(=O)(=O)c1ccc([C@@H](CC2CCCC2)C(=O)Nc2cnccn2)cc1Cl
O=C1NS(=O)(=O)c2ccccc21
CCCCCCCCCCCCCCC

AC50, active:
CN(Cc1cnc2nc(N)nc(N)c2n1)c1ccc(C(=O)N[C@@H](CCC(=O)O)C(=O)O)cc1 0.0391 µM
CCCCc1oc2ccccc2c1C(=O)c1cc(I)c(OCCN(CC)CC)c(I)c1 75.5 µM
O=C(CCCN1CCC(O)(c2ccc(Cl)cc2)CC1)c1ccc(F)cc1 33 µM
CN(C)CCOC(c1ccccc1)c1ccccc1 114 µM
Cc1[nH]nc2c1N=C(c1ccccc1Cl)c1cc([N+](=O)[O-])ccc1N2 19.8 µM
N=C(N)c1ccc(OCCCCCOc2ccc(C(=N)N)cc2)cc1 25.1 µM
